“And” between values parts separate entries of the source, which are not always exact repeats. Equal entries are not always repeated. The source made the active and inactive calls. The calls were made as follows: active = hit-call score of the fitted dose curve at least 0.9, where 1 is the maximum; inactive = score below 0.9.
What follows are compounds tested on Interferon-inducible T-cell alpha chemoattractant (ITAC), CXCL11 (gene 6373) (assay: BSK_BE3C_ITAC: BioMAP Diversity Plus: BE3C Assay for Interferon-inducible T-cell alpha chemoattractant (ITAC) Biomarker Activity (AID 2284279)). Settings: primary human bronchial epithelial cells.
Protocol: BSK_BE3C is a cell-based, multiplexed-readout assay that uses bronchial epithelial cell, a human lung primary cell, with measurements taken at 24 hours after chemical dosing in a 96-well plate.BSK_BE3C_ITAC is an assay component measured in the BSK_BE3C assay. It measures I-TAC antibody related to regulation of gene expression using ELISA technology.Data from the assay component BSK_BE3C_ITAC was analyzed at the endpoint, BSK_BE3C_ITAC, in the positive analysis fitting direction relative to DMSO as the negative control and baseline of activity. Using a type of binding reporter, gain or loss-of-signal activity can be used to understand protein changes. To generalize the intended target to other relatable targets, this assay endpoint is annotated to the 'cytokine' intended target family, where the subfamily is 'chemotactic factor'.
The levels of cell surface (or secreted, indicated by the prefix "s") biomarker endpoints were measured by ELISA. Overt cytotoxicity to cells in confluent adherent cultures (all systems other than the BT system) was assessed by measuring total protein levels using sulforhodamine B (SRB) staining in parallel cultures at the time of biomarker measurements, indicated as SRB endpoints. For proliferation assays for adherent cell types, individual cell types are cultured at sub-confluence and relative cell numbers quantified by SRB staining at time points optimized for each system (48 h: 3C and CASM3C systems; 72 h: BT and HDF3CGF systems; 96 h: SAg system). SRB was performed by staining cells with 0.1% SRB after fixation with 10% TCA and reading wells at 560 nm.Viability and proliferation of PBMC (T cells) was quantified by Alamar Blue reduction for the SAg and BT systems. For PBMC viability (referred to as PBMC Cytotoxicity within the assay endpoint names), cells were plated (75,000/well in a 96-well plate) and then chemical samples added for 1 h before addition of activators, SEB and TSST-1 (20 ng/mL final concentration each). Cells were incubated for 90 h. Then, Alamar Blue (20 uL/well) (Invitrogen, Cat DAL1100) was added for 6 h, and the plates were read with a fluorescence microplate reader at 546/580 nm (excitation/emission). For PBMC proliferation, cells were plated and activated as above but incubated for only 16 h prior to addition of Alamar Blue. Plates were read after 6 h.

SMILES | AC50 | outcome
OC(C(F)(F)F)(C(F)(F)F)C(O)(C(F)(F)F)C(F)(F)F | 47.3 µM (active) and 46.1 µM (active) | –
CN(C)Cc1cc(C(C)(C)C)c(O)c(C(C)(C)C)c1 | – | inactive
COc1cc(CNC(=O)CCCC/C=C/C(C)C)ccc1O | – | inactive
Cc1c(C(N)=O)cc([N+](=O)[O-])cc1[N+](=O)[O-] | 32.7 µM (active) and 30.5 µM (active) | –
O=[N+]([O-])c1cc(S(=O)(=O)Nc2ccccc2)ccc1Nc1ccccc1 | 28.7 µM (active) and 29.5 µM (active) | –
CC[N+](CC)(CC(=O)Nc1c(C)cccc1C)Cc1ccccc1 (tested in a mixture with another compound) | – | inactive
COc1ccc(C(=O)c2ccccc2O)c(O)c1 | – | inactive
CC(C)C1OCCN1CCOC(=O)NCCCCCCNC(=O)OCCN1CCOC1C(C)C (configuration not stated) | – | inactive
C1CN(CCOCCN2CCOCC2)CCO1 | – | inactive
CCC[Si](OC(C)=O)(OC(C)=O)OC(C)=O | – | inactive
COc1ccccc1Oc1c(NS(=O)(=O)c2ccc(C(C)(C)C)cc2)nc(-c2ncccn2)nc1OCCO | – | inactive
CCCCC(CC)COC(=O)C=Cc1ccc(OC)cc1 (configuration not stated) | – | inactive
